# According to PubChem BioAssay (EPA / NIEHS):
# Active and inactive are the calls of the source. The calls were made as follows: active = hit-call score of the fitted dose curve at least 0.9, where 1 is the maximum; inconclusive = response in the unintended direction; inactive = score below 0.9.
# Biological target: human CYP1A2, CYP1A2 (gene 1544) (UniProt P05177)
# Assay: NVS_ADME_hCYP1A2: NovaScreen (NVS) CYP450-related Enzyme Activity (ADME) Assay for human CYP1A2 (AID 2283102);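 as to AC50: fluorescence from turnover of a fluorogenic substrate by recombinant insect-cell CYP1A2; potency for inhibition since loss of fluorescence marks reduced CYP1A2 activity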
# Procedure, shortened: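 rec. hCYP1A2 (insect cells), cell-free; fluorogenic substrate; 0.5 h; FI read. Baseline = acetonitrile; signal loss = inhibition. 10 uM duplicate primary → conc. series for actives.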
# Sequence of human CYP1A2, CYP1A2 (gene 1544) (P05177 whole entry, looked up): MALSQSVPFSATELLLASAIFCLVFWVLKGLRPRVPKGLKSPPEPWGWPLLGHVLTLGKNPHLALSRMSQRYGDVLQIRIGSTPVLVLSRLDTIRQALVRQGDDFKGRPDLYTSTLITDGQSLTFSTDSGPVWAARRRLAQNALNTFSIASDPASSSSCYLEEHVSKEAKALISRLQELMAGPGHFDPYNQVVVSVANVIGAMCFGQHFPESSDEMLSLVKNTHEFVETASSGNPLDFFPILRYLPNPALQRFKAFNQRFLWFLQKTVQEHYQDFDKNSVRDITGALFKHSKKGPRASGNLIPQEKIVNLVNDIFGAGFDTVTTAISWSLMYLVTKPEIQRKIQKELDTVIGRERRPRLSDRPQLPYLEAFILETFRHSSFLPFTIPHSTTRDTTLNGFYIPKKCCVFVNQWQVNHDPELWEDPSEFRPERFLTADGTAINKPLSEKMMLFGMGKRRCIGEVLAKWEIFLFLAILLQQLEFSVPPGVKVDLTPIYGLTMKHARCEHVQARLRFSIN
SMILES,outcome,AC50
O=C(O)CN(CC(=O)O)CC(=O)O,inactive,
CC(COCC(C)OC(=O)c1ccccc1)OC(=O)c1ccccc1 (stereo not drawn),,8.75 µM (active)
COc1ccc(C(=O)Nc2nc3ccccc3c(NCc3ccccc3)c2C#N)cc1,inactive,
Cc1cc(Cc2ccc(N)c(C)c2)ccc1N,inactive,
S=c1[nH]c2ccccc2s1,inactive,

# Biological target: human CYP2D6, CYP2D6 (gene 1565) (UniProt P10635)
# Assay: NVS_ADME_hCYP2D6: NovaScreen (NVS) CYP450-related Enzyme Activity (ADME) Assay for human CYP2D6 (AID 2283107)
# Method: NVS_ADME_hCYP2D6 is a biochemical, single-readout assay that uses extracted gene-proteins from insect cells in a cell-free assay. Measurements were taken 1 hour after chemical dosing in a 96-well plate.NVS_ADME_hCYP2D6 is one of one assay component(s) measured or calculated from the NVS_ADME_hCYP2D6 assay. It is designed to make measurements of enzyme activity, a form of enzyme reporter, as detected with fluorescence intensity signals by Fluorescence technology.Data from the assay component NVS_ADME_hCYP2D6 was analyzed into 1 assay endpoint. This assay endpoint, NVS_ADME_hCYP2D6, was analyzed in the positive analysis fitting direction relative to Acetonitrile as the negative control and baseline of activity. Using a type of enzyme reporter, loss-of-signal activity can be used to understand changes in the enzymatic activity as they relate to the gene CYP2D6. Furthermore, this assay endpoint can be referred to as a primary readout, because this assay has produced multiple assay endpoints where this one serves a enzymatic activity function. To generalize the intended target to other relatable targets, this assay endpoint is annotated to the cyp intended target family, where the subfamily is xenobiotic metabolism.
# Binding assays used specific radioligands (tritiated, iodinated) with non-radioactive competitive displacement ligands in agonist or antagonist protocols (as indicated) and various reference compounds and inhibitors to titrate specific binding to receptors and transporters. Most enzyme assays (CYPs, kinases, phosphatases, proteases, HDACs) used recombinant protein and specific substrates (fluorescence mostly, some colorimetric and radioactive) and inhibitors, followed by a biochemical separation of substrate and product. All assays for the biochemical HTS were initially run in duplicate at a single concentration (10 uM for CYP450 assays and 25 uM for all others). […] Each assay was run with positive and negative controls, and concurrent controls on every plate. The follow-up (secondary) screen tested active chemical-pairs in concentration series, as well as a few additional assays not tested in the primary screen, some selected negative inactives, and several cases re-run in the concentration series for confirmatory purposes.
# Sequence of human CYP2D6, CYP2D6 (gene 1565) (P10635 whole entry, looked up): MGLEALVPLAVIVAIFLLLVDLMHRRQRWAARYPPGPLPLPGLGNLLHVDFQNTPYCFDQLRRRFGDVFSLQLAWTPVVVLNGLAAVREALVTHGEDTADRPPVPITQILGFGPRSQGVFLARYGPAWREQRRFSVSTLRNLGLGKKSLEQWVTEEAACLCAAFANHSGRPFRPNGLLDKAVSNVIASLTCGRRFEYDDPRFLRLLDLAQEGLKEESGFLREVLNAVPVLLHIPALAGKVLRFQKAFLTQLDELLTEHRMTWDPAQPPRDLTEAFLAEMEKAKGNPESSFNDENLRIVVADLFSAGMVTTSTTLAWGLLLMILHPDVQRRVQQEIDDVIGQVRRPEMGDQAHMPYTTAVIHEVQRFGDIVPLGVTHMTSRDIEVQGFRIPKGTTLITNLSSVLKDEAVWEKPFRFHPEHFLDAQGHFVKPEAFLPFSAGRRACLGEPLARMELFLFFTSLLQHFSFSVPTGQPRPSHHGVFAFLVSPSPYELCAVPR
SMILES,AC50,outcome
CCCCCCCCCC[N+](C)(C)[O-],2.69 µM (active),
O=C(N[C@@H](c1ccccc1)[C@@H]1CCCCN1)c1cccc(C(F)(F)F)c1Cl,1.06 µM (active),
CSc1ccc(Oc2ccc(S(N)(=O)=O)cc2CN(C)C)cc1C,4.8 µM (active),
CCN(CC)CCOc1ccc(C(=C(Cl)c2ccccc2)c2ccccc2)cc1,2.38 µM (active),
CN(C)C(=O)NC1(c2ccccc2)CCN(CCC[C@]2(c3ccc(Cl)c(Cl)c3)CCCN(C(=O)c3ccccc3)C2)CC1,1.25 µM (active),
S=c1[nH]c2ccccc2s1,6.77 µM (active),
CC(=O)OC1CC(C)OC(C)O1 (stereo not drawn),,inactive
NC(=Nc1ccccc1)Nc1ccccc1,0.984 µM (active),
